# Results published in ChEMBL document CHEMBL1157539, “Thousands of chemical starting points for antimalarial lead identification” (Nature, 2010).
# Tested on: Plasmodium falciparum
# Assay: GSK_TCMDC: Inhibition of Plasmodium falciparum 3D7 in whole red blood cells, using parasite LDH activity as an index of growth. Test compounds present at 2uM
# Assay type: functional
row,SMILES,Inhibition [%]
1,Nc1nc(N)c2c(Sc3ccccc3)cccc2n1,97
2,Cc1[nH]c(C)c(-c2ccc(Oc3cccc(C(F)(F)F)c3)cc2)c(=O)c1Br,99
3,CCNC(=O)CCc1cccc(Br)c1,89
4,Cc1nc(C)c(-c2ccc(Oc3ccc(Cl)cc3)cc2)c(O)c1I,88
5,CCCOc1cc2c(cc1OCCC)C(C=Cc1ccc(Cl)cc1Cl)=NC(C)C2.Cl (stereo not drawn),90
6,CC(C)(C)c1ccc(-c2nnc(N)nc2N)cc1,92
7,Nc1nc(N)c2c(ccc3c2ccn3Cc2cccc(F)c2)n1,100
8,Cc1nc(C)c(-c2ccc(Oc3cccc(OC(F)(F)F)c3)cc2)c(O)c1Br,100
9,Nc1nc(N)c2c(Oc3ccc(Cl)c(Cl)c3)cccc2n1,95
10,N=C(NCC1CC1c1ccccc1)c1cccc(C(=N)NCC2CC2c2ccccc2)n1 (stereo not drawn),95
11,Cc1nc(C)c(-c2ccc(Sc3ccc(Cl)cc3)cc2)c(O)c1Br,98
12,CC(C)CNc1nc(N)nc2ccc3c(ccn3CC(C)C)c12,99
13,C=CCn1ccc2c3c(N)nc(N)nc3ccc21,89
14,CCc1cc(COc2ccc(CNCCC(C)C)cc2I)c(OCc2ccccc2)c(COc2ccc(CNCCC(C)C)cc2I)c1.Cl,89
15,CCCCc1cc(Cc2cnc(N)nc2N)cc(OC)c1OC.Cl,86
16,CC(C)(C)c1ccc(Cc2cccc3nc(N)nc(N)c23)cc1,100
17,Cc1nc(C)c(-c2ccc(Oc3ccc(Cl)c(Cl)c3)cc2)c(O)c1Br,97
18,CCOc1cc(Cc2cnc(N)nc2N)cc(Br)c1OC,83
